High-throughput results: PubChem, several laboratories
Rows were chosen to be rich in hits. Some 1.8% of all compounds tested hit in one or more screens of this group.
APOBEC3G inh = APOBEC3G DNA deaminase inhibitors, primary screen, biochemical, fluorescence, single-stranded DNA substrate, uHTS; DNA dC->dU-editing enzyme APOBEC-3G (Homo sapiens), Q9HC16; recombinant A3G, ssDNA deamination FAM/TAMRA fluorescence; inhibition, % at 20 µM; hit rate 0.28% among 330,000;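 active = inhibition of at least 40% at 20 µM, with no more than 30% in the related APOBEC3A deaminase screen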
MIN6 prolif = inducers of MIN6 beta-cell proliferation, primary screen, ATP luminescence, uHTS; MIN6 cells proliferation, ATPlite luminescence, 48 h; cells starved in 0.2% serum; 100% = growth in 10% serum; proliferation, % at 10 µM; hit rate 0.29% among 330,000; AID 2380, 2010;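 active = compounds whose signal lies at least 3.5 SD above the mean of all wells on their plate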
CendR NRP1 mod = modulators of CendR peptide binding to NRP-1, primary screen, biochemical, fluorescence polarization, uHTS. Neuropilin-1 (Homo sapiens), O14786. FAM-RPARPAR peptide binding to NRP-1. inhibition, % at 25 µM. hit rate 0.85% among 360,000;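 active = inhibition or corrected inhibition above about 18%, plus a signal ratio from 0.5 to 1.5, limit read from the data, passing the limit was not always enough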
APOBEC3A inh = APOBEC3A ssDNA deaminase inhibitors, primary screen, selectivity assay for APOBEC3G inhibitor project, biochemical, FAM/TAMRA oligo cleavage fluorescence; DNA dC->dU-editing enzyme APOBEC-3A (Homo sapiens), P31941; recombinant A3A, FAM/TAMRA ssDNA deamination fluorescence; inhibition, % at 20 µM; hit rate 0.41% among 330,000; AID 493011, 2011;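 active = at least 40% inhibition at 20 µM here, with at most 30% in a related deaminase screen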
VLA-4 inh = inhibition in human VLA-4 binding assay, primary screen, VLA-4 allosteric modulator project, MLPCN library, flow cytometry, VLA-4 expressing cells; inhibition, % (about 7 µM as worked out from the volumes in the protocol); hit rate 0.2% among 330,000; Integrin alpha-4 (Homo sapiens), P13612; ligand binding flow cytometry; in the data active = inhibition above about 50%
Target sequence (P13612 whole entry, looked up): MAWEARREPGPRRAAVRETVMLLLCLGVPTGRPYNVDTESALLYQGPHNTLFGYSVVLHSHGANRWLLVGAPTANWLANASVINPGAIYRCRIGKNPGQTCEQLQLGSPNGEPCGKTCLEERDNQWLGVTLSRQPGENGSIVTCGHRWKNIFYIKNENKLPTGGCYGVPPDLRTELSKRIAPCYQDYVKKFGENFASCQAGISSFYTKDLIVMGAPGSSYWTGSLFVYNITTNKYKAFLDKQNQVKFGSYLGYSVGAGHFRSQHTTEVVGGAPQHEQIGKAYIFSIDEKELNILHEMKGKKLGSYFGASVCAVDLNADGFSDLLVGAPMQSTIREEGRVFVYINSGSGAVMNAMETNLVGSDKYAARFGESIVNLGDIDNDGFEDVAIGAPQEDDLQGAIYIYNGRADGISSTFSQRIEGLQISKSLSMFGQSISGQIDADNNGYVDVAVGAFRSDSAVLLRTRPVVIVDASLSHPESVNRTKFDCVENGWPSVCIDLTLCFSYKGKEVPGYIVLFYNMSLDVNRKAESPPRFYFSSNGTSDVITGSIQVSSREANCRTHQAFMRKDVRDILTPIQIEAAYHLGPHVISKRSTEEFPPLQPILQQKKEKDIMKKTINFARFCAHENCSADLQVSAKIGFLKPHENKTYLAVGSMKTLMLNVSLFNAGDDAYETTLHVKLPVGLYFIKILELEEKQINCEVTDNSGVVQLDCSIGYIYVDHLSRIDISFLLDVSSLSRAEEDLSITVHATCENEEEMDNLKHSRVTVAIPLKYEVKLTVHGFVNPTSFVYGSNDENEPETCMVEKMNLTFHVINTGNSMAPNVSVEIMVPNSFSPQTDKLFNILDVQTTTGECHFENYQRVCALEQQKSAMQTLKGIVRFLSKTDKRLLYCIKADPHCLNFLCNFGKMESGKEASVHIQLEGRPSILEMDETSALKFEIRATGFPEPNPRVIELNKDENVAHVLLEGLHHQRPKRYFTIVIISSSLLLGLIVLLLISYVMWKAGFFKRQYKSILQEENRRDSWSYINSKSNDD
VLA-4 allo CP = retest of VLA-4 allosteric modulators, confirmation, cell-based, cherry-picked plates, U937, HUTS-21 LIBS antibody; inhibition, % at 6.7 µM; U937 cells, HUTS-21 LIBS mAb binding, flow cytometry; LDV ligand present at threefold Kd; hit rate 2% among 1,300; shares compounds with VLA-4 inh; in the data active = inhibition above about 40%
APOBEC3A confirm = APOBEC3A deaminase inhibitors, retest, confirmation, selectivity assay for APOBEC3G inhibitor project, biochemical, single concentration, fluorescence readout; shares compounds with APOBEC3A inh; recombinant A3A, ssDNA deaminase UDG fluorescence assay; inhibition, % at 20 µM; hit rate 63% among 1,400;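 active = inhibition reaching a set limit, 80% of the first screen's cutoff, at 20 µM in any replicate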
UDG A3A counter = E. coli UDG inhibitors, confirmation, counter-screen for APOBEC3A inhibitor project, biochemical, single concentration, fluorescence, FAM/TAMRA oligo. shares compounds with APOBEC3A inh. UDG counterscreen, FAM/TAMRA uracil oligo fluorescence. inhibition, % at 20 µM. 1,000 tested, under 10 active; call rule not given here
Hits are given with their value; n = inactive; x = no result shown.

SMILES	APOBEC3G inh	MIN6 prolif	CendR NRP1 mod	APOBEC3A inh	VLA-4 inh	VLA-4 allo CP	others
CCOC(=O)c1c(NC(=O)C(c2ccccc2)c2ccccc2)sc2c1C1CCN2CC1	n	n	n	n	n	n
ClCCOCCCl	n	n	n	n	n	x
CCOc1cccc(CNCCc2c(C)[nH]c3ccc(OC(F)(F)F)cc23)c1O	n	n	n	n	64.8	n
Cc1[nH]c2ccc(OC(F)(F)F)cc2c1CCNCc1cccc([N+](=O)[O-])c1	n	n	n	n	n	x
CCOc1ccc(C(C)=O)cc1Cn1ccsc1=N	x	x	n	x	n	x
C=C1[C@H]2CC[C@H]3[C@]4(C)C[C@H](O[C@H]5O[C@H](CO)[C@@H](OS(=O)(=O)O)[C@H](OS(=O)(=O)O)[C@H]5OC(=O)CC(C)C)C[C@@H](C(=O)O)[C@H]4CC[C@]3(C2)[C@H]1O	n	n	n	n	57.1	n
Cc1ccc(CN2CCCC(C(=O)c3sccc3C)C2)o1 (stereo not drawn)	n	n	n	n	n	x
c1ccc2c(c1)Nc1ccccc1S2	n	n	n	n	54.9	n
CS(=O)(=O)c1ccc(C2=C(CNC(=O)c3cccs3)[C@H]3CC[C@@H](C2)N3CCOc2ccccc2)cc1	x	x	n	x	x	x
CCCCCCCSc1cc(OC)c(CCNC)cc1OC	n	n	n	n	61.1	n
O=c1[nH]c(=S)n(Cc2ccc(F)cc2)c(O)c1/C=N/N1CCCCC1	n	n	n	n	56.4	n
COc1ccc(CNCCc2ccc3c(c2)OCO3)cc1Br	n	n	n	n	n	x
CCN(CC)P(c1n(C)cc[n+]1C)N(CC)CC	n	n	n	62.1	n	x	APOBEC3A confirm=65.3;UDG A3A counter=n
COC(=O)C1C2CC[C@@H](CC1OC(=O)c1ccccc1)N2 (stereo partly drawn)	n	n	n	n	n	n
CN1C2CCC1CC(OC(=O)c1cccc(O)c1)C2 (stereo not drawn)	x	x	n	x	x	x
O=C(CCCc1ccccc1)NCCc1cnc[nH]1	n	n	n	n	n	x
COC(=O)C(Cc1ccc(N(CCCl)CCCl)cc1)N=Cc1ccccc1O (stereo not drawn)	n	n	n	n	n	x
O=C1CN(O)C(c2ccccc2)=c2cc(Cl)ccc2=N1	n	n	n	n	101.0	n
C=C1C(O)(c2ccccc2)C2CC[N+]1(C)CC2 (stereo not drawn)	n	n	n	76.3	n	x	APOBEC3A confirm=74.4;UDG A3A counter=n
O=C(O)COc1ccc(Cl)cc1Cl	n	n	n	n	n	x
CN1[C@@H]2CC[C@H]1CC(OC(=O)C1C=Nc3ccccc31)C2 (stereo partly drawn)	n	n	n	n	50.6	n
Cc1ccc(CN2CCCN(Cc3ccc(C)cc3)S2(=O)=O)cc1	n	n	n	n	n	x
COC(=O)C1=C(c2ccc(OC)c(OC)c2)C[C@@H]2CC[C@H]1N2C(=O)N1CCc2cc(OC)c(OC)cc2C1	n	n	n	n	n	x
Cc1ccc(S(=O)(=O)NCCC(=O)Nc2ccc(Cl)cc2C(=O)c2ccccc2)cc1	n	n	n	n	n	x
CN1C2CCC1C(C(=O)O)C(OC(=O)c1ccccc1)C2 (stereo not drawn)	n	n	n	n	n	n
SMILES	APOBEC3G inh	MIN6 prolif	CendR NRP1 mod	APOBEC3A inh	VLA-4 inh	VLA-4 allo CP	others
CCOC(=O)C1C(OC(=O)c2ccccc2)CC2CCC1N2C (stereo not drawn)	x	x	n	x	x	x
CCN1CCN(Cc2cccnc2)CC1	n	n	n	n	n	x
O=[N+]([O-])/C=C1/NCCN1Cc1ccc(Cl)nc1	n	n	n	n	n	x
Nc1cc(Cl)c2nonc2c1[N+](=O)[O-]	x	x	n	x	49.6	n
CC(C)Sc1nnc(OC(=O)N(C)C)n1-c1ccccc1	n	n	n	n	n	x
COc1cccc(O)c1CN1CCCC(C(=O)c2ccccc2SC)C1 (stereo not drawn)	n	n	n	n	51.3	n
Cc1cccc(N=C2c3cc([N+](=O)[O-])ccc3-c3c2cc([N+](=O)[O-])cc3[N+](=O)[O-])c1	x	x	n	x	x	x
CSc1nnc(OC(=O)N(C)C)n1-c1ccc(Cl)cc1	n	n	n	n	n	x
O=[N+]([O-])c1c(Cl)c(Cl)c(Cl)c(Cl)c1Cl	x	x	n	x	x	x
COc1ccc(C(=O)OC2C[C@H]3CC[C@@H](C2)N3O)cc1OC (stereo partly drawn)	n	n	n	n	n	n
Cc1cc(C)cc(N2C(=O)NC(=O)/C(=C\c3cccn3-c3ccccc3)C2=O)c1	n	n	n	n	n	n
Cc1ccnc(NC(=O)CCCc2ccc(N(CCCl)CCCl)cc2)n1	x	x	n	x	x	x
Cc1cc(Cl)ccc1OCC(=O)O	n	n	n	n	55.6	n
Cc1cccc(CN2CCCN(Cc3ccc(Cl)cc3)S2(=O)=O)c1	n	n	n	n	n	n
CC12Cc3cn[nH]c3C=C1CCC1C2CCC2(C)C1CCC2(C)O (stereo not drawn)	x	x	n	x	x	x
Cc1ccc(S(=O)(=O)N[C@@H](CCCCN)C(=O)CCl)cc1	n	n	n	n	52.7	n
O=[N+]([O-])c1cc(S(=O)(=O)c2ccc(O)c([N+](=O)[O-])c2)ccc1O	n	n	n	70.4	n	x	APOBEC3A confirm=83.6;UDG A3A counter=n
CCOC(=O)/C(CCCN(CC)CC)=N\O	n	n	n	75.3	n	x	APOBEC3A confirm=77.6;UDG A3A counter=n
CC(=NNC(=S)N1CC2CCC(CC2)C1)c1nccs1	x	x	n	x	x	x
C[C@@H]1CC2(CCCC[N+]2(C)C)C[C@H]1C	n	n	n	81.5	n	x	APOBEC3A confirm=67.7;UDG A3A counter=n
CN=C1CN(O)C(c2ccccc2)=c2cc(Cl)ccc2=N1	n	n	n	n	n	x
C/C1=C\[C@@H](C)C/C=C/[C@H]2[C@@H]3O[C@]3(C)[C@@H](C)[C@H]3[C@H](Cc4c[nH]c5ccccc45)NC(=O)[C@]32C(=O)/C=C/C(=O)[C@@H]1O	n	n	n	n	69.8	n
